Screening results deposited in PubChem by National Center for Advancing Translational Sciences (NCATS).
This is a sample that favours compounds with a hit; in the whole collection about 21% have one here.
NS1 inh: influenza NS1 inhibition. Potency, µM (doses to about 46.1 µM), for inactives: at the highest dose activity, positive = more growth. actives 0.4% (n = 270,000). AID 2326; calls by dose curve; note: potency is the fitted concentration of half-maximal effect; actives are rising curves; nearly all actives have a fitted effect of over 50% in size
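In this qHTS, NS1 from influenza A is expressed in budding yeast, where it slows growth. Cells are switched from glucose to 2% galactose medium (pH 6.0, -URA), treated with compound, and growth recovery is read at OD600.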
CHX counter: counter-screen for Shiga toxin inhibitors: cycloheximide protein synthesis inhibition; max response, %; AID 2314; cell reporter, cycloheximide protein synthesis inhibition counterscreen; actives 12% (n = 300,000); in the data active = max response mostly above about 13%, no sharp cut-off; inactive = mostly below about 14%; note: read at 38.3 µM for the half of the compounds with a filed dose; 0% is about no effect
Shiga toxin inh: inhibitors of Shiga toxin in Vero cells; inhibition, % at 38.7 µM; actives 9.2% (n = 290,000); Vero cells, Shiga toxin protein synthesis inhibition reporter; in the data active = inhibition mostly above about 28%, no sharp cut-off; inactive = mostly below about 43%; note: 0% is about no effect
Pf growth 48h: inhibits P. falciparum growth in the first generation, 48 h; AID 504832; actives 5.9% (n = 310,000); P. falciparum luciferase growth in erythrocytes, 48 h; Potency, µM (titrated, usually from 28.7 µM), inactives show at the top dose activity change, negative = inhibition, hits mostly inhibitors; note: potency is the fitted concentration of half-maximal effect; % is set by controls: 0 for no effect and ±100 for the full control effect
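First compound was added to culture medium, then infected red cells at 0.1% parasitemia and 2% hematocrit (final). After incubation at 37 C under 5% CO2, luciferase detection reagent was dispensed and light output recorded.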
Pf growth 96h: inhibits malaria parasite growth, 96 h | actives 6.9% (n = 320,000) | Potency, µM (top dose mostly 28.7 µM), without a hit: top-dose activity change, negative = inhibition, hits mostly inhibitors | P. falciparum luciferase reporter growth, 96 h | AID 504834; note: potency is the fitted concentration of half-maximal effect; % is set by controls: 0 for no effect and ±100 for the full control effect
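Two-generation exposure (96 h) targets delayed-death phenotype. Reporter parasites carrying integrated firefly luciferase, in red cells at 2% hematocrit and 0.05% parasitemia final, kept at 37 C, 5% CO2; luminescence loss indicates inhibition.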
Giardia FBPA inh: Giardia lamblia aldolase inhibition; purified Giardia FBPA; Potency, µM (titrated, usually from 59.6 µM), inactives show top-dose activity, negative = inhibition, actives largely listed as inhibitors; actives 0.71% (n = 290,000); AID 2451; note: potency is the fitted concentration of half-maximal effect; % is set by controls: 0 for no effect and ±100 for the full control effect; nearly all actives have a fitted effect of over 55% in size
Target sequence (A8B2U2 whole entry, looked up): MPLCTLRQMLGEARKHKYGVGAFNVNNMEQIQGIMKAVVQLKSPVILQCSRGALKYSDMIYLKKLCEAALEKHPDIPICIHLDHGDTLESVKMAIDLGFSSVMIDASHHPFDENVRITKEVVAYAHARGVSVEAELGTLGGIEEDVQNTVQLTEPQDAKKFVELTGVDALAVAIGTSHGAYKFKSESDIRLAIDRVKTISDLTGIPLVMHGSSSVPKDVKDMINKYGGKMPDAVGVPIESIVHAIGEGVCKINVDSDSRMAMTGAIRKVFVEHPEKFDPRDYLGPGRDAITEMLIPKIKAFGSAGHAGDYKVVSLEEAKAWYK
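40 nM FBPA preincubated 10 min at RT with compound (up to 57.5 uM final), then substrate plus GAPDH/TPI/NAD/arsenate coupling and diaphorase/resazurin added. Fluorescence read after 20 min at RT, 525/598 nm.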
An asterisk follows results filed as active; ? = inconclusive; . = not tested or not shown; [ ] = another dose, or the depositor's remark. Unless noted, calls come from the whole dose curve; as a rule, active = well fitted curve in the direction sought with a large enough effect; inconclusive = small, poorly fitted or top-dose-only effect, or another doubt; inactive = no such curve, though single readings can be large; an effect the other way counts as inactive or inconclusive.

SMILES	NS1 inh	CHX counter	Shiga toxin inh	Pf growth 48h	Pf growth 96h	Giardia FBPA inh
Cc1ccc(C(=O)COC(=O)c2cccc([N+](=O)[O-])c2)s1	.	.	.	64%	25%	.
O=C(O)c1ccccc1N/N=C/c1c(Sc2nnnn2-c2ccccc2)nc2ccccn2c1=O	6%	3	-5	?	0.59µM*	9%
Cc1ccc2nc(N3CCC(C(=O)N4CCC5(CC4)OCCO5)CC3)sc2c1	-23%	40*	79*	36%	13%	1%
CC(C)N(C(=S)Nc1cccc(S(=O)(=O)N(C)C)c1)c1ccccc1	-2%	-2	-7	-1%	8%	-14%
CC(C)(C)c1ccc(-c2nnc(N)o2)cc1	-1%	37*	67*	13%	99%	3%
COC(=O)c1ccc(COc2ccc(/C=N/Nc3nc(C)cc(=O)[nH]3)cc2)cc1	4%	9	45*	?	-76%	0%
O=C1C2=CC[C@H]3C(=O)N(Cc4ccc5c(c4)OCO5)C(=O)[C@@H]3[C@@H]2[C@H](O)[C@@H]2O[C@H]12	.	.	.	.	.	0%[12.9 µM]
O=C(Nc1nnc(C2CC2)s1)C1Cc2ccccc2CN1S(=O)(=O)c1ccccc1F (configuration not stated)	19%	41*	76	?	?	.
CC(C)CN1C(=O)c2ccc(NC(=O)c3cccs3)cc2C1=O	-82%	40*	193*	8.3µM*	.	-4%
C=CN1CCCC1=O	.	-2	-10	.	.	6%
Cn1cc(Br)c(C(=O)n2cc(Br)cn2)n1	5%	1	19	28%	-3%	2%
O=C(NC1CCCCC1)c1cc2ccccc2cc1O	-8%	24*	34*	5.2µM*	1.9µM*	?
COc1ccc(OC)c(-c2c3cc(O)c(=O)cc-3oc3cc(O)c(O)cc23)c1	?	-5	-3	10µM*	32%	?
CCOC(=O)NC(=S)Nc1ccc(C(C)(C)C)cc1	-1%	33*	80*	?	?	-2%
CCOC(=O)c1[nH]c(C)c(/C=N/O)c1C	-11%	0	26	.	?	1%
Cc1ccc(CSc2nnc(SCC(=O)N/N=C/C=C/c3ccco3)s2)cc1	18%	16	3	39%	?	-17%
Cc1nn(-c2ccc(N3CCCCC3)nn2)c(C)c1CCC(=O)Nc1ccccc1F	-19%	22*	63*	28%	58%	.
CC(=O)Nc1ccc(Nc2ccccc2)cc1	-8%	27*	59*	-16%	0%	0%
O=C(COC(=O)c1cc[n+]([O-])cc1)Nc1ccc(Cl)cc1C(F)(F)F	.	.	.	9%	28%	.
Cc1nn(CC(=O)NC(C)C(C)C)c(C)c1S(=O)(=O)N1CCCCC1 (configuration not stated)	.	.	.	-19%	0%	.
C=CCn1c(C)cc(C(=O)CSc2nnc(-c3cccc(S(=O)(=O)N(CC)CC)c3)o2)c1C	?	16	-17	10µM*	?	1%
Cc1nc2ccc(C(=O)OCc3nnc(-c4ccccc4)o3)cc2nc1C	-43%	10*	-9	15%	13µM*	-1%
Cc1cc(C)c(OCCCCN2CCNCC2)c(C)c1	1%	-3	-7	?	3.3µM*	?
O=C(NCC(=O)N1CCCCCCC1)c1ccc(Cl)cc1	.	.	.	112%	105%	.
CC(C(=O)Nc1ccncc1)(c1ccccc1)c1ccccc1	1%	-3	-15	?	10µM*	-3%
SMILES	NS1 inh	CHX counter	Shiga toxin inh	Pf growth 48h	Pf growth 96h	Giardia FBPA inh
COc1cccc(CNc2ccc3c(c2)CCC3)c1	1%	118*	153*	.	31%	?
CC(O)[C@@H](O)[C@H]1CNc2nc(N)[nH]c(=O)c2N1 (some centres not stated)	-1%	.	.	.	.	-1%
CCOC(=O)c1cccc(C2=CC(=O)C[C@H](c3ccc(OC)cc3)C2)c1	.	.	.	-19%	-31%	.
CCn1c(SCC(=O)Nc2ccc(NC(C)=O)cc2)nc2c1c(=O)n(C)c(=O)n2C	8%	-3	1	24%	15%	.
CC(=O)c1c(-c2ccccc2)[nH]c2ccccc12	-41%	-1	.	3%	?	1%
CCCn1c(SCC(=O)Nc2ccc3c(c2)OCCO3)n[nH]c1=O	.	.	.	-12%	2%	.
CCOC(=O)c1sc(NC(=O)c2ccccc2F)c(C(N)=O)c1C	7%	-2	-4	4%	-4%	8%
O=C(c1cc2cc(Br)ccc2o1)N1CCOCC1	-4%	19*	50*	64%	1%	4%
CC(=O)NCCCC(=O)NNC1CC(=O)N(c2cccc(Cl)c2)C1=O (configuration not stated)	-6%	-3	-5	9%	20%	4%
CCOC(=O)N1CCN(c2cc(=O)n(-c3cccc(C)c3)c(=O)[nH]2)CC1	.	-7	-3	1%	0%	-10%
Cc1ccccc1OCC(=O)NCCCNC(=O)c1ccco1	0%	-6	-9	3%	15%	4%
CCOC(=O)CNC(=O)c1ccc(OCC(F)(F)F)cc1	.	28*	82*	292%	111%	6%
O=C(Nc1cccc(OC(=O)N2CCOCC2)c1)N1CCOCC1	0%	-2	-11	-2%	18%	1%
CCOC(=O)C1=C(C)N(C)C(=S)NC1c1ccc(Cl)cc1Cl (configuration not stated)	6%	-5	-6	-17%	15µM*	-1%
CN(Cc1ccccc1)C(=O)CCSc1nc(-c2ccc3c(c2)OCO3)cc(C(F)(F)F)n1	26%	-3	7	9.3µM*	-2%	-4%
O=c1[nH]cnc2cc(-c3ccc(Br)cc3)sc12	-17%	22	66*	134%	239%	0%
O=C(OCC(=O)N1CCc2ccccc2C1)c1cccs1	-6%	47*	77*	1.5µM*	-7%	1%
CCOC(=O)[C@H](CCc1ccccc1)N[C@@H](C)C(=O)N1[C@H](C(=O)O)C[C@H]2CCC[C@@H]21	.	.	.	-6%	8%	1%[21.7 µM]
CCNc1nc(NCC)nc(ON=C(C)C)n1	-6%	-1	-8	3.7µM*	2.1µM*	.
COc1ccccc1C(=O)OCC(=O)Nc1ccccc1OC(F)F	-5%	14	-5	2%	84%	1%
CCOC(=O)CNC(=O)Cc1ccc(OC)cc1	1%	13*	20	3%	7%	2%
CCN(CC)c1ccc(S(=O)(=O)N2CCOCC2)cc1NC(=O)Cn1nc(C)c([N+](=O)[O-])c1C	.	.	.	?	12µM*	.
O=C1NC(Cc2ccccc2)C(=O)N1Cc1cc([N+](=O)[O-])cc2c1OCOC2 (configuration not stated)	.	2	-4	-6%	-14%	2%
COc1ccccc1C(=O)Oc1ccccc1C(=O)Nc1ccccc1	-8%	23*	52*	1%	?	-4%
